From PubChem BioAssay
This is a sample that favours compounds with a hit; in the whole collection about 7.6% have one here.
p53 reactivation: re-activators of mutant p53 | AID 504706 | Potency, µM (series often up to 92.2 µM), inactives show top-dose activity change, positive = activation, hits mostly activators | 320,000 tested, 0.063% active | H1299 p53-A138V BP100-luciferase reporter, luminescence, 24 h; further: potency means the concentration at half of the fitted maximal effect; % of control where 0% means no effect; nearly all actives have a fitted effect of over 45% in size
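H1299 (p53-null), stable ts p53-A138V + BP100-Luc; 1000 cells/well, Opti-MEM/10% FBS; cpd 4 pt, 1:5; 24 h, 37 deg C, 5% CO2; detection reagent 10 min RT; luminescence.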
Giardia killer: kills Giardia lamblia; Giardia lamblia trophozoite viability; 340,000 tested, 0.15% active; activity change, % at 7.66 µM, hits read low; AID 540267; in the data active means activity change below about -80%; inconclusive means between about -30% and that limit;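 further: parasites exposed to compound for two days anaerobically before the ATP read; on the % scale 0 is the no-effect control and ±100 the full control effect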
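Giardia trophozoites, 100 cells per well, were exposed to compounds for 48 hrs at 37 deg C under anaerobic conditions; viability was then read as ATP content by bioluminescence after 15-30 min at room temperature.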
RORg inh: ROR gamma (mouse) transcription inhibition; Drosophila S2 Gal4-RORgamma UAS-luciferase reporter, 20 h; Potency, µM (series often up to 53.6 µM), without a hit: at the top dose activity change, negative = inhibition, most hits filed as inhibitors; P51450; AID 2551; 310,000 tested, 5.4% active; further: potency means the concentration at half of the fitted maximal effect; on the % scale 0 is the no-effect control and ±100 the full control effect; nearly all actives have a fitted effect of over 60% in size
Target sequence (P51450 whole entry, looked up, the tested form may be a part): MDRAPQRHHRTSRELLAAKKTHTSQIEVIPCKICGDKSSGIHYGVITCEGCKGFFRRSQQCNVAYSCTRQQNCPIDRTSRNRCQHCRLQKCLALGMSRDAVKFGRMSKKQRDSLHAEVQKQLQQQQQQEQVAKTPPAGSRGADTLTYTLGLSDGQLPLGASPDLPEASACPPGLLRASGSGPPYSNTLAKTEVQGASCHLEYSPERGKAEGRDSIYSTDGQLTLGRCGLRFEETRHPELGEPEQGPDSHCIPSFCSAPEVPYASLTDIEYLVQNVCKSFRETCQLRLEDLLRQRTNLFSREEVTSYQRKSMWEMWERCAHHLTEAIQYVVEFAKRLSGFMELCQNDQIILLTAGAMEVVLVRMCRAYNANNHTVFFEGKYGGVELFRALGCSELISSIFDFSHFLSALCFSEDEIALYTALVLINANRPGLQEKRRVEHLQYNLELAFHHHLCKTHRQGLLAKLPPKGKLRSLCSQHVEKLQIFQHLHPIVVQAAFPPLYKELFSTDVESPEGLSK
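ROR gamma transcriptional activity was tracked as Gal4-UAS luciferase output in stably transfected Drosophila Schneider cells, with compound added 1 hr before 700 uM copper sulfate induction and a 20 hr ambient-temperature incubation.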
Gal4-VP16 FLuc: counter-screen for ROR gamma inhibitors: Gal4-VP16 reporter; Drosophila S2 Gal4-VP16 UAS-luciferase, luminescence, 20 h; Potency, µM (highest dose often 53.6 µM), for the others: at the highest dose activity, negative = inhibition, actives largely listed as inhibitors; 310,000 tested, 3.5% active;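 further: Gal4-VP16 expression switched on by copper sulfate through the metallothionein promoter; potency means the concentration at half of the fitted maximal effect; on the % scale 0 is the no-effect control and ±100 the full control effect; nearly all actives have a fitted effect of over 50% in size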
BRCA1 expr act: BRCA1 expression activation; MCF7-BRCA1-FFLuc reporter, luminescence, 48 h; response scale: scaled: vehicle 0%, 10 µM genistein 100%; Potency, µM (titrated, usually from 46.1 µM), inactives show at the top dose activation, usual class: activators; 380,000 tested, 1.1% active; AID 624202; further: potency means the concentration at half of the fitted maximal effect; nearly all actives have a fitted effect of over 80% in size
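Quantitative HTS in MCF7 cells stably reporting BRCA1 expression via firefly luciferase. Compound treatment lasts 48 h at 37 °C in phenol-red free MEM. Activation is expressed relative to genistein at 10 microM and DMSO.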
ELG1 repair inh: ELG1-dependent DNA repair inhibition; HEK293T ELG1-luciferase reporter, luminescence, 16 h; DNA damage induced by 5-fluorouridine; Potency, µM (doses to about 46.1 µM), without a hit: top-dose activity change, negative = inhibition, most hits filed as inhibitors; 330,000 tested, 2.3% active; AID 504467; further: potency means the concentration at half of the fitted maximal effect; on the % scale 0 is the no-effect control and ±100 the full control effect; nearly all actives have a fitted effect of over 55% in size
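Step one: seed 2,000 cells per well. Step two: pin-transfer compound or DMSO alongside 5-fluorouridine. Step three: incubate 16 hr, 37 °C, 5% CO2. Step four: add ONE-Glo, wait 30 min, read luminescence.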
Active calls of the source: *; ? = inconclusive; · = not tested or not shown. Unless noted, the call rests on the fitted dose curve; in most records, active means well fitted curve in the direction sought with a large enough effect; inconclusive means small, poorly fitted or top-dose-only effect, or another doubt; inactive means no such curve, though single readings can be large; an effect the other way counts as inactive or inconclusive.

SMILES	p53 reactivation	Giardia killer	RORg inh	Gal4-VP16 FLuc	BRCA1 expr act	ELG1 repair inh
CC(C)C(=O)NC(=S)Nc1ccccc1C(F)(F)F	26%	-6	5µM*	?	-1%	1%
O=C(C1CCCCC1)N(Cc1nc2sc3c(c2c(=O)[nH]1)CCCC3)Cc1cccs1	-24%	-10	11µM*	?	-62%	?
COCCOC(=O)c1[nH]c2c(c1C)C(=O)CC(c1cc(OC)c(OC)c(OC)c1)C2 (configuration not stated)	-7%	-19	?	?	-46%	8.2µM*
COc1cc(C(=O)NNC(=O)/C=C/c2ccccc2)cc(OC)c1OC	-10%	3	·	·	-13%	-25%
CC1CCc2c(sc3nc(CN4CCOCC4)nc(Sc4ccccc4)c23)C1 (configuration not stated)	-3%	-6	-45%	0%	5%	-16%
O=C(CCn1c2c(c3ccccc31)CCCC2)NNC(=O)c1ccc(Cl)c([N+](=O)[O-])c1	-4%	-3	?	?	-90%	-17%
COc1cc(NC(=S)N2CCc3ccccc3C2)cc(OC)c1	1%	-3	14µM*	?	11%	1%
O=C(COC(=O)CNC(=O)c1ccccc1)Nc1nc(-c2ccccc2)cs1	?	8	41%	4%	6.3µM*	?
Cc1ccc(C2=NCCn3c2c2ccc([N+](=O)[O-])cc2[n+]3[O-])cc1	?	?	·	·	-16%	-3%
S=c1[nH]nc(Cc2ccccc2)n1Cc1ccco1	4%	8	14µM*	13µM*	0%	?
O=C(Nc1nc(-c2ccccc2)cs1)C1COc2ccccc2O1 (configuration not stated)	?	-12	25%	15%	?	12%
COc1ccc(S(=O)(=O)N2CCCCCC2)cc1NC(=O)CN(C)Cc1ccc2c(c1)OCO2	0%	-10	·	·	-38%	21µM*
CC(=O)Nc1cccc(-c2ccnc3c2CC(C)(C(=O)Nc2cccc(C(C)=O)c2)O3)c1 (configuration not stated)	·	·	·	·	-43%	·
Cc1ccc(C2=NCCn3c2c2ccccc2[n+]3[O-])cc1	5%	-90*	·	·	17%	6%
Cc1ccc([C@H]2C[C@@H](n3cc(-c4ccc(F)cc4)nn3)[C@H](O)CN2Cc2cccs2)cc1	·	·	·	·	-21%	·
COc1cc(-c2noc(CCCC(=O)NCc3ccccc3)n2)cc(OC)c1OC	-5%	4	24%	3%	-26%	18µM*
CN(C)c1cccc(C(=O)N(C)C2CCCN(Cc3ccccc3F)C2)c1 (configuration not stated)	-41%	0	-19%	5%	-6%	14%
Cc1cc(=O)[nH]c(SCC(=O)Nc2nnc(SCc3ccccc3)s2)n1	1%	0	16%	-12%	10%	-2%
Cc1ccc(/C=C/c2nc3ccccc3[nH]2)o1	22%	?	11µM*	-11%	?	?
Cc1ccc(C(=O)N/C(=C\c2ccccc2)C(=O)OCc2ccccc2)cc1	?	-6	40%	-6%	7.9µM*	?
COc1ccccc1C1c2ccc3ccccc3c2Oc2ncn(CCN(C)C)c(=N)c21 (configuration not stated)	-1%	-2	10µM*	-27%	-79%	?
Cc1cccc(C(=O)NNC(=O)c2c(-c3ccccc3Cl)noc2C)c1O	-4%	10	10µM*	-26%	-45%	3%
COc1ccc(-n2c(=S)[nH]c3ccccc3c2=S)cc1	1%	-3	0.5µM*	0.71µM*	-3%	-3%
Cc1nc2ccc3nc(NC(=O)C4COc5ccccc5O4)sc3c2s1 (configuration not stated)	-2%	-8	-1%	?	0%	-11%
COc1ccc(/C=N/N2C(=N)SCC2=O)cc1	20%	5	?	2%	56%	?
SMILES	p53 reactivation	Giardia killer	RORg inh	Gal4-VP16 FLuc	BRCA1 expr act	ELG1 repair inh
c1cc2c(cc1OCCNC1CCCC1)CCC2	-2%	·	-15%	-1%	·	16%
CCS(=O)(=O)c1nc(S(=O)(=O)c2ccc(Cl)cc2)c(N2CCCC2)s1	-4%	-5	-19%	-7%	8%	11%
O=C(NNc1ccccc1F)C1CCC1	-4%	22	?	2%	20%	16µM*
CCCCn1c(-c2cc(Cl)ccc2OC)n[nH]c1=S	·	16	3.2µM*	10µM*	-18%	·
Cc1ccc(-c2c(C#N)c(N)n3c(nc4ccccc43)c2C#N)cc1	14%	33	?	?	-86%	18µM*
O=C(CSc1nncs1)NC(=O)Nc1ccc2c(c1)OCCO2	16%	8	1%	?	4.5µM*	?
O=[N+]([O-])c1ccc(O)c(Nc2ncnc3ccc(Br)cc23)c1	1%	-4	?	-20%	-71%	13µM*
CC1CCc2nc(NC(=O)C3COc4ccccc4O3)sc2C1 (configuration not stated)	-3%	-6	?	10µM*	-26%	?
COc1ccc(C)cc1NC(=O)CSCc1cc(=O)n2c(C)csc2n1	7%	-8	·	·	-16%	2%
CS(=O)(=O)c1ccc(C(=O)OC2CCOC2=O)cc1[N+](=O)[O-] (configuration not stated)	18%	-12	4.5µM*	?	-2%	?
O=C1N/C(=C/c2cccn2-c2ccccc2)C(=O)N1Cc1ccc(F)cc1	-3%	-1	30%	10µM*	-13%	5%
COc1ccc(-c2cc(C(=O)Nc3c(C)n(C)n(-c4ccccc4)c3=O)c3ccccc3n2)c(OC)c1	-7%	0	-11%	-9%	0%	10µM*
CC(C)CN1C(=O)c2ccc(C(=O)Nc3nccs3)cc2C1=O	14%	-3	8.9µM*	?	2%	?
O=C(NCc1ccccc1)C(=O)NCC(c1ccco1)N1CCOCC1 (configuration not stated)	-6%	10	-15%	-7%	2%	20%
O=C(CCC(=O)Nc1ccccc1)NNC(=O)c1ccccc1Cl	3%	11	7%	10%	24%	10%
COc1ccc(OC)c(CC(=O)Nc2ccc3c(c2)CCC3)c1	2%	-3	25%	-4%	-16%	-20%
c1cc(Nc2ncnc3sc4c(c23)CCC4)ccn1	4%	0	-1%	10%	-11%	-19%
Cc1c(/C=C/c2ccnc3ccccc23)ccc(N(C)C)c1C	·	·	·	·	-4%	·
COc1ccc(-c2cn(-c3ccc(OC)cc3)c3[n+]2-c2ccccc2CC3)cc1	11%	19	?	4.5µM*	-68%	9.2µM*
O=C(c1cc(Sc2ccc(Cl)cc2)nc2ccccc12)N1CCN(c2ccccn2)CC1	-4%	12	-2%	-19%	-52%	?
